Test results as given in PubChem BioAssay AID588651 (The Scripps Research Institute Molecular Screening Center, 2011).
Active and inactive are the calls of the source. Cut-off read from the data, not from the text of the source: active = inhibition above about 65%; inactive = the rest.

test system: Fam108b; assay: Fam108b inhibition by ABPP, late-stage follow-up, biochemical, gel-based ABPP, recombinant soluble Fam108b, HTS hits, complex proteome (AID 588651); conditions: FP-rhodamine labeling in proteome, at 20 µM, stronger effect = higher value;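 note: Fam108b spiked into mouse brain membrane proteome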

SMILES	inhibition
Oc1ccc(C2Nc3cccc4cccc(c34)N2)c(O)c1	0% (inactive)
CCc1cc(C(Cc2ccc3ccccc3n2)=NO)c(O)cc1O	0% (inactive)
CC1=CC(=O)c2c(O)ccc(O)c2C1=O	50% (inactive)
Brc1csc(C=NNc2nc3ccccc3s2)c1	0% (inactive)
O=C(O)CCCNc1cc(N2CCN(C(=O)c3ccco3)CC2)c2noc3c2c1C(=O)c1ccccc1-3	40% (inactive)
Cc1ccc(S(=O)(=O)N=C2C=C(Sc3ncn[nH]3)C(=O)c3ccccc32)cc1	90% (active)
CC(C)(C)c1nc2scc(-c3cccs3)c2c(=O)o1	80% (active)
O=C1C(Cl)=C(Nc2ccc3cn[nH]c3c2)C(=O)c2ccccc21	0% (inactive)
Cc1ccc(S(=O)(=O)Nc2ccccc2C(=O)Nc2nc(-c3ccc(F)cc3)cs2)cc1	40% (inactive)
Nc1c(S(=O)(=O)c2cccc(Cl)c2)c2nc3ccccc3nc2n1N=Cc1ccc(O)c(O)c1	75% (active)
Oc1nc(Nc2cccc(Cl)c2)sc1/C=C1\C=Nc2ccccc21	80% (active)
Oc1ccccc1C1Nc2cccc3cccc(c23)N1	0% (inactive)
CN(C)S(=O)(=O)c1cccc(NC(=O)COC(=O)c2cc(-c3cccc(Br)c3)nc3ccccc23)c1	0% (inactive)
CCNc1ccc2noc3c2c1C(=O)c1ccccc1-3	0% (inactive)
COc1ccc(/C=C/C(=O)OCC(=O)Nc2cccc(Oc3ccccc3)c2)c(OC)c1	30% (inactive)
Cc1ccc(-n2c(O)c(/C=N/Nc3ccc(S(=O)(=O)N4CCOCC4)cc3[N+](=O)[O-])c3ccccc3c2=O)c(C)c1	40% (inactive)
Oc1ccc(C=NNc2ccnc3cc(Cl)ccc23)c(O)c1O	20% (inactive)

SMILES	inhibition
Cc1ccnc(N=Cc2nc(-c3ccccc3Br)oc2O)c1	7% (inactive)
COc1ccc(-c2csc3nc(-c4ccccc4OC)oc(=O)c23)cc1	80% (active)
O=C(Nc1cccc(-c2csc(Nc3ccc(Cl)cc3)n2)c1)c1cc([N+](=O)[O-])cc(C(F)(F)F)c1	65% (active)
COc1ccc(C=NNC(=O)c2ccc(O)cc2)cc1CN1CCCc2ccccc21	40% (inactive)
COc1cc(-c2nc(-c3ccc4c(c3)-c3ccccc3S4(=O)=O)c(-c3ccccc3)[nH]2)cc(OC)c1O	40% (inactive)
Nc1cc(C(=O)O)c(N)c2c1C(=O)c1ccccc1C2=O	0% (inactive)
COc1cccc2c1C(=O)c1c(O)c3c(c(O)c1C2=O)C[C@@](O)(C(=O)CO)C[C@@H]3O[C@H]1C[C@H](N)[C@H](O)[C@H](C)O1	0% (inactive)
COc1ccc(NC(=S)Nc2ccc3nsnc3c2)cc1	0% (inactive)
Nc1ccc2nc(-c3cccc(-c4nc5ccc(N)cc5[nH]4)c3)[nH]c2c1	30% (inactive)
O=C(Nc1ccc(-c2csc(Nc3ccc(Cl)cc3)n2)cc1)c1cccc(C(F)(F)F)c1	95% (active)
O=S(=O)(c1cc(O)ccc1O)c1cccc2c(S(=O)(=O)c3cc(O)ccc3O)cccc12	10% (inactive)
CC1(C)CC(=O)C2=C(C1)c1c(ccc3ccccc13)NC2c1cc([N+](=O)[O-])cc([N+](=O)[O-])c1O (centres undefined)	50% (inactive)
CCn1nc([N+](=O)[O-])c(C(C#N)c2nc3cc(C(F)(F)F)ccc3s2)c(Cl)c1=O (centres undefined)	0% (inactive)
Oc1ccc(C=NNc2ccnc3cc(Cl)ccc23)cc1O	65% (active)
O=c1oc(-c2ccccc2Cl)nc2ccsc12	95% (active)
O=C(Nc1ccc(N2CCCC2)c(S(=O)(=O)Nc2cccc(C(F)(F)F)c2)c1)c1cccs1	85% (active)
CC1CCN(S(=O)(=O)c2ccc(C(=O)Nc3ccccc3-c3nc4ccccc4[nH]3)cc2)CC1	0% (inactive)
